Compounds without any hit were thinned out: in the full panel of roughly 79,000, 15% have a hit. Active and inactive are the calls of the source. No stated cut-off is given here; in the data, active means growth inhibition above about 70%; inactive means the rest.
What was measured:
[1] = NCI Yeast Anticancer Drug Screen. Data for the rad50 strain (AID 155);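 further: 0% = growth of vehicle-only cultures of the same strain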; conditions: S. cerevisiae rad50 strain growth inhibition, hits give high values
In short: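 A DNA repair-deficient yeast mutant serves as the test organism; compound-induced growth inhibition is calculated against vehicle-treated cells.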

[2] = NCI Yeast Anticancer Drug Screen. Data for the mec2-1 strain (AID 157); conditions: S. cerevisiae mec2-1 strain, hits give high values
In short: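 Strain: mec2-1 (DNA repair/cell cycle alteration). Compound exposure, then growth measured; inhibition expressed relative to vehicle.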

[3] = NCI Yeast Anticancer Drug Screen. Data for the sgs1 mgt1 strain (AID 161);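 further: 0% = growth of cultures given vehicle only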; conditions: S. cerevisiae sgs1 mgt1 strain, hits give high values
In short: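 Mutant yeast exposed to compound; growth scored against vehicle-only wells.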

[4] = NCI Yeast Anticancer Drug Screen. Data for the cln2 rad14 strain (AID 165);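 further: 0% = growth equal to vehicle treated cultures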; conditions: S. cerevisiae cln2 rad14 strain, hits give high values
In short: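 Compounds are applied to the cln2 rad14 yeast strain, and growth is then compared with that of vehicle-treated cultures to give inhibition.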

[5] = NCI Yeast Anticancer Drug Screen. Data for the bub3 strain (AID 167); conditions: S. cerevisiae bub3 mutant strain, hits give high values
In short: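 Inhibition values come from growth of compound-treated mutant yeast normalised to vehicle-treated controls.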

[6] = NCI Yeast Anticancer Drug Screen. Data for the mlh1 rad18 strain (AID 175); conditions: S. cerevisiae mlh1 rad18 strain growth inhibition, hits give high values
In short: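 Read-out is yeast growth inhibition, calculated against vehicle-only controls. The compound was applied to a strain engineered with DNA damage repair alterations.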

[7] = at 5.0 µM (retest, dose inferred, filed as 0.5)
[8] = at 50.0 µM (retest, dose inferred, filed as 5.0)

Measured: growth inhibition

COc1cc(C(Sc2ccccc2C(=O)O)Sc2ccccc2C(=O)O)ccc1O
inactive: [1]; [7] 9% | [2]; [7] 12% | [3]; [7] 21% | [4]; [7] 8% | [5]; [7] 12% | [6]; [7] 14%
active: [1]; [8] 91% | [1]; at 50.0 µM 95.5% | [2]; [8] 88% | [2]; at 50.0 µM 95.6% | [3]; [8] 94% | [3]; at 50.0 µM 97.4% | [4]; [8] 93% | [4]; at 50.0 µM 81.6% | [5]; [8] 97% | [5]; at 50.0 µM 87.9% | [6]; [8] 95% | [6]; at 50.0 µM 98.5%

Cc1cc(S(=O)(=O)Nc2n[nH]c(-c3ccccn3)n2)c(S)cc1Cl
active: [1]; [8] 92% | [1]; at 50.0 µM 73.8% | [2]; [8] 84% | [3]; [8] 88% | [4]; [8] 85% | [5]; [8] 93% | [6]; [8] 88%
inactive: [1]; [7] -10% | [2]; [7] 27% | [2]; at 50.0 µM 53.8% | [3]; [7] 18% | [3]; at 50.0 µM 55% | [4]; [7] -4% | [4]; at 50.0 µM 49% | [5]; [7] -29% | [5]; at 50.0 µM 69.3% | [6]; [7] 0% | [6]; at 50.0 µM 56%

Cc1cc(N(CCC#N)CCC#N)ccc1/C(Sc1ccccc1)=C(\NC(=O)/C=C/c1ccccc1)C(=O)Sc1ccccc1
active: [1]; at 50.0 µM 86.6% | [2]; at 50.0 µM 90% | [3]; at 50.0 µM 90.9% | [5]; at 50.0 µM 87.2% | [6]; at 50.0 µM 75.1%
inactive: [1]; [7] 28% | [1]; [8] 28% | [2]; [7] 21% | [2]; [8] 21% | [3]; [7] 25% | [3]; [8] 25% | [4]; [7] 17% | [4]; [8] 17% | [4]; at 50.0 µM 64.5% | [5]; [7] 21% | [5]; [8] 21% | [6]; [7] 24% | [6]; [8] 24%

Nc1ccc2oc(=O)c3ccccc3c2c1
inactive: [1]; [7] 18% | [2]; [7] 7% | [2]; [8] 69% | [2]; at 50.0 µM 36.6% | [3]; [7] 10% | [3]; at 50.0 µM 48% | [4]; [7] 8% | [4]; [8] 30% | [4]; at 50.0 µM 6.8% | [5]; [7] -3% | [5]; at 50.0 µM 33.1% | [6]; [7] 22%
active: [1]; [8] 94% | [1]; at 50.0 µM 85.3% | [3]; [8] 85% | [5]; [8] 74% | [6]; [8] 94% | [6]; at 50.0 µM 86.8%

SCCCCCCCCCCS
active: [1]; [8] 98% | [1]; at 50.0 µM 98.9% | [2]; [8] 99% | [2]; at 50.0 µM 99.4% | [3]; [8] 89% | [3]; at 50.0 µM 99% | [4]; [8] 94% | [4]; at 50.0 µM 87.3% | [5]; [8] 99% | [5]; at 50.0 µM 97.5% | [6]; [8] 96% | [6]; at 50.0 µM 99.1%
inactive: [1]; [7] 0% | [2]; [7] 0% | [3]; [7] 1% | [4]; [7] 4% | [5]; [7] 2% | [6]; [7] -1%

Cn1c(=O)c2c(nc(OCC(C)(C)C)n2C)n(C)c1=O
inactive: [1]; [7] 4% | [1]; [8] 2% | [1]; at 50.0 µM -5.2% | [2]; [7] 0% | [2]; [8] 5% | [2]; at 50.0 µM 10.9% | [3]; [7] 3% | [3]; [8] -1% | [3]; at 50.0 µM 26.1% | [4]; [7] 9% | [4]; [8] 8% | [4]; at 50.0 µM 8.75% | [5]; [7] 0% | [5]; [8] 3% | [5]; at 50.0 µM 16.9% | [6]; [7] -13% | [6]; [8] 3% | [6]; at 50.0 µM 23.8%

CCCCCCCCCCCCCCCCCCOC(=O)C(N)CCCCN (configuration not stated)
active: [1]; [8] 98% | [1]; at 50.0 µM 98.3% | [2]; [8] 97% | [2]; at 50.0 µM 98.8% | [3]; [8] 97% | [4]; [8] 87% | [4]; at 50.0 µM 96.7% | [5]; [8] 96% | [5]; at 50.0 µM 98.2% | [6]; [8] 96% | [6]; at 50.0 µM 98.3%
inactive: [1]; [7] 2% | [2]; [7] -3% | [3]; [7] 3% | [3]; at 50.0 µM 50.5% | [4]; [7] -7% | [5]; [7] -7% | [6]; [7] -5%

CCCCCCCCCCCCN(CCO)CCO
inactive: [1]; [7] 68% | [2]; [7] 36% | [3]; [7] 63% | [4]; [7] 67% | [5]; [7] 57% | [5]; at 50.0 µM 60.6% | [6]; [7] 41%
active: [1]; [8] 95% | [1]; at 50.0 µM 74.9% | [2]; [8] 96% | [2]; at 50.0 µM 79.3% | [3]; [8] 96% | [3]; at 50.0 µM 89.5% | [4]; [8] 92% | [4]; at 50.0 µM 73.8% | [5]; [8] 98% | [6]; [8] 91% | [6]; at 50.0 µM 85.2%

Nc1cc2c(cc1/C=C(\C(=O)O)c1ccccc1)OCO2
inactive: [1]; [7] -1% | [1]; [8] -4% | [1]; at 50.0 µM 52.2% | [2]; [7] -11% | [2]; [8] -8% | [2]; at 50.0 µM -8.75% | [3]; [7] -5% | [3]; [8] -8% | [3]; at 50.0 µM 56% | [4]; [7] -4% | [4]; [8] 9% | [4]; at 50.0 µM -24.6% | [5]; [7] -6% | [5]; [8] 2% | [5]; at 50.0 µM -5.95% | [6]; [7] -3% | [6]; [8] -2% | [6]; at 50.0 µM 15.2%

— PubChem BioAssay (NCI)
